Test results published in the supplement of paper PMC8387472.

Legend:
Settings in all cases: mESC; 2uM; 72 h treatment, harvest day 5
Rifapentine = compound: CO[C@H]1/C=C/O[C@@]2(C)Oc3c(C)c(O)c4c(O)c(c(/C=N/N5CCN(C6CCCC6)CC5)c(O)c4c3C2=O)NC(=O)/C(C)=C\C=C\[C@H](C)[C@H](O)[C@@H](C)[C@@H](O)[C@@H](C)[C@H](OC(C)=O)[C@@H]1C [Rifapentine]; assay: fraction of microhomology deletions among edited reads; higher = more MH deletions
[1] = compound: COc1ccccc1-c1cc(Nc2cccc(CS(N)(=O)=O)c2)ncn1; assay: as above
[2] = compound: C[C@@H]1CN(CC(=O)Nc2ccc3c(c2)Cc2cccc(-c4cc(=O)cc(N5CCOCC5)o4)c2S3)C[C@H](C)O1; assay: as above
[3] = compound: Cc1cc(C)nc(SCC(=O)Nc2ncc(Cc3cccc4ccccc34)s2)n1; assay: as above
[4] = compound: Cc1cccc(CC(=O)N2CCc3c2ccc(-c2cn(C)c4ncnc(N)c24)c3F)n1; assay: as above
[5] = compound: NC(=O)c1ccc2nc(-c3ccc(Oc4ccc(Cl)cc4)cc3)[nH]c2c1 [Chk 2 inhibitor II (BML-277)]; assay: as above
Tucidinostat (Chidamide) = compound: Nc1cc(F)ccc1NC(=O)c1ccc(CNC(=O)/C=C/c2cccnc2)cc1 [Tucidinostat (Chidamide)]; assay: as above
Pemetrexed = compound: Nc1nc2[nH]cc(CCc3ccc(C(=O)N[C@@H](CCC(=O)O)C(=O)O)cc3)c2c(=O)[nH]1 [Pemetrexed]; assay: as above
[6] = compound: Nc1ncnc2c1c(-c1cnc3[nH]ccc3c1)nn2C1CCCC1; assay: as above
[7] = compound: O=C(c1cccc(Cl)c1F)N1CCN(Cc2cccc(Nc3nccs3)n2)CC1; assay: as above
Kenpaullone = compound: O=C1Cc2c([nH]c3ccc(Br)cc23)-c2ccccc2N1 [Kenpaullone]; assay: as above
Genistein = compound: O=c1c(-c2ccc(O)cc2)coc2cc(O)cc(O)c12 [Genistein]; assay: as above
[8] = compound: O=c1cc(N2CCOCC2)oc2c(-c3ccc4c(c3)OCCO4)csc12; assay: as above
Mercaptopurine (6-MP) = compound: S=c1[nH]cnc2nc[nH]c12 [Mercaptopurine (6-MP)]; assay: as above
[9] = compound: S=c1nc[nH]c2nc[nH]c12 [6-Mercaptopurine (6-MP) Monohydrate]; assay: as above
[10] = compound: CC(=O)O/N=C1\C(=O)N(Cc2cc(Cl)ccc2Cl)c2ccc(Cl)cc21; assay: fraction of 1-bp insertions among edited reads; higher = more 1-bp insertion outcomes
[11] = compound: CC(C)(C#N)c1ccc(N2C(=O)OCc3cnc4ccc(-c5cnc6ccccc6c5)cc4c32)cc1; assay: as above
[12] = compound: CCCCOc1c(C(=O)c2c(F)cc(C)cc2F)c[nH]c2nncc1-2; assay: as above
[13] = compound: CCN1CCN(CC(=O)Nc2ccc(-c3cccc4c(=O)cc(N5CCOCC5)oc34)c3sc4ccccc4c23)CC1; assay: as above
[14] = compound: CCc1c2c(nc3ccc(OC(=O)N4CCC(N5CCCCC5)CC4)cc13)-c1cc3c(c(=O)n1C2)COC(=O)[C@]3(O)CC [Irinotecan HCl Trihydrate]; assay: as above

Target | fraction of microhomology deletions among edited reads (Rifapentine) | fraction of microhomology deletions among edited reads [1] | fraction of microhomology deletions among edited reads [2] | fraction of microhomology deletions among edited reads [3] | fraction of microhomology deletions among edited reads [4] | fraction of microhomology deletions among edited reads [5] | fraction of microhomology deletions among edited reads (Tucidinostat (Chidamide)) | fraction of microhomology deletions among edited reads (Pemetrexed) | fraction of microhomology deletions among edited reads [6] | fraction of microhomology deletions among edited reads [7] | fraction of microhomology deletions among edited reads (Kenpaullone) | fraction of microhomology deletions among edited reads (Genistein) | fraction of microhomology deletions among edited reads [8] | fraction of microhomology deletions among edited reads (Mercaptopurine (6-MP)) | fraction of microhomology deletions among edited reads [9] | fraction of 1-bp insertions among edited reads [10] | fraction of 1-bp insertions among edited reads [11] | fraction of 1-bp insertions among edited reads [12] | fraction of 1-bp insertions among edited reads [13] | fraction of 1-bp insertions among edited reads [14]
5.0 (DMSO control at this site: 1-bp insertion 0.214, MH deletion 0.567, edited 0.105) CGCTGACCCGAGACCTACGCGAACCGAAATCGGCGACCGGTGCGCAAGCAGGGCTGGCGTC | 0.578 | 0.519 | 0.353 | 0.571 | 0.568 | 0.58 | 0.526 | 0.565 | 0.512 | 0.537 | 0.523 | 0.604 | 0.61 | 0.507 | 0.498 | 0.204 | 0.198 | 0.226 | 0.0634 | 0.239
0.0 (DMSO control at this site: 1-bp insertion 0.463, MH deletion 0.339, edited 0.14) AGGATTACCGAGACCTACGCGAACCGAAATCGCTGTCCGGTGCGCAAGCAGGGCTGGCGTC | 0.37 | 0.294 | 0.108 | 0.304 | 0.291 | 0.331 | 0.275 | 0.346 | 0.23 | 0.201 | 0.22 | 0.34 | 0.384 | 0.288 | 0.282 | 0.437 | 0.497 | 0.504 | 0.175 | 0.456
3.0 (DMSO control at this site: 1-bp insertion 0.109, MH deletion 0.149, edited 0.09) TGCTAGCGCCCCCACAAAGCGGACCAGCCAGCACTATAGGGAATAAGGCCAACTTGCACCC | 0.188 | 0.178 | 0.0553 | 0.188 | 0.186 | 0.237 | 0.204 | 0.171 | 0.166 | 0.193 | 0.194 | 0.196 | 0.162 | 0.168 | 0.254 | 0.126 | 0.122 | 0.16 | 0.0557 | 0.111
41.0 (DMSO control at this site: 1-bp insertion 0.022, MH deletion 0.754, edited 0.115) AAAGAGACAGCAGGTATGAATCCATCTTCCTGACCCTTGGGACCAGCCGGGGCAGTGAAGC | 0.699 | 0.733 | 0.67 | 0.703 | 0.715 | 0.742 | 0.709 | 0.678 | 0.722 | 0.694 | 0.672 | 0.753 | 0.762 | 0.701 | 0.674 | 0.0367 | 0.0302 | 0.0252 | 0.0166 | 0.0367
